PubChem BioAssay
A number with no mark means an inactive call. Calls of active or inactive are those of the source. Unless noted, no stated cut-off is given here; in the data, active means inhibition above about 36%; inactive means the rest.

Columns and labels:
[1] = system: transactivating tegument protein VP16 (Human herpesvirus 1); assay: compounds suppressing VP16-driven luciferase signal – cell-based, luminescence, single concentration, counter-screen for SRC2 inhibitor project (AID 652007); details: cell-based VP16 transactivation luciferase reporter, at 8.9 µM, hits give high values
[2] = target: Nuclear receptor coactivator 2 (Homo sapiens) (UniProt Q15596); assay: inhibition of GAL4-SRC2 driven luciferase expression – cell-based, luminescence, HEK293, triplicate, confirmation (AID 652008;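 active means mean inhibition above 46.5%, the solvent-only control mean plus 3 SD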;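 further: 0% = DMSO-treated cells and 100% = Gossypol at 36 µM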); details: HEK293 GAL4-SRC2 luciferase reporter, at 8.9 µM, hits give high values
Sequence of Nuclear receptor coactivator 2 (Homo sapiens) (Q15596 whole entry, looked up, the tested form may be a part): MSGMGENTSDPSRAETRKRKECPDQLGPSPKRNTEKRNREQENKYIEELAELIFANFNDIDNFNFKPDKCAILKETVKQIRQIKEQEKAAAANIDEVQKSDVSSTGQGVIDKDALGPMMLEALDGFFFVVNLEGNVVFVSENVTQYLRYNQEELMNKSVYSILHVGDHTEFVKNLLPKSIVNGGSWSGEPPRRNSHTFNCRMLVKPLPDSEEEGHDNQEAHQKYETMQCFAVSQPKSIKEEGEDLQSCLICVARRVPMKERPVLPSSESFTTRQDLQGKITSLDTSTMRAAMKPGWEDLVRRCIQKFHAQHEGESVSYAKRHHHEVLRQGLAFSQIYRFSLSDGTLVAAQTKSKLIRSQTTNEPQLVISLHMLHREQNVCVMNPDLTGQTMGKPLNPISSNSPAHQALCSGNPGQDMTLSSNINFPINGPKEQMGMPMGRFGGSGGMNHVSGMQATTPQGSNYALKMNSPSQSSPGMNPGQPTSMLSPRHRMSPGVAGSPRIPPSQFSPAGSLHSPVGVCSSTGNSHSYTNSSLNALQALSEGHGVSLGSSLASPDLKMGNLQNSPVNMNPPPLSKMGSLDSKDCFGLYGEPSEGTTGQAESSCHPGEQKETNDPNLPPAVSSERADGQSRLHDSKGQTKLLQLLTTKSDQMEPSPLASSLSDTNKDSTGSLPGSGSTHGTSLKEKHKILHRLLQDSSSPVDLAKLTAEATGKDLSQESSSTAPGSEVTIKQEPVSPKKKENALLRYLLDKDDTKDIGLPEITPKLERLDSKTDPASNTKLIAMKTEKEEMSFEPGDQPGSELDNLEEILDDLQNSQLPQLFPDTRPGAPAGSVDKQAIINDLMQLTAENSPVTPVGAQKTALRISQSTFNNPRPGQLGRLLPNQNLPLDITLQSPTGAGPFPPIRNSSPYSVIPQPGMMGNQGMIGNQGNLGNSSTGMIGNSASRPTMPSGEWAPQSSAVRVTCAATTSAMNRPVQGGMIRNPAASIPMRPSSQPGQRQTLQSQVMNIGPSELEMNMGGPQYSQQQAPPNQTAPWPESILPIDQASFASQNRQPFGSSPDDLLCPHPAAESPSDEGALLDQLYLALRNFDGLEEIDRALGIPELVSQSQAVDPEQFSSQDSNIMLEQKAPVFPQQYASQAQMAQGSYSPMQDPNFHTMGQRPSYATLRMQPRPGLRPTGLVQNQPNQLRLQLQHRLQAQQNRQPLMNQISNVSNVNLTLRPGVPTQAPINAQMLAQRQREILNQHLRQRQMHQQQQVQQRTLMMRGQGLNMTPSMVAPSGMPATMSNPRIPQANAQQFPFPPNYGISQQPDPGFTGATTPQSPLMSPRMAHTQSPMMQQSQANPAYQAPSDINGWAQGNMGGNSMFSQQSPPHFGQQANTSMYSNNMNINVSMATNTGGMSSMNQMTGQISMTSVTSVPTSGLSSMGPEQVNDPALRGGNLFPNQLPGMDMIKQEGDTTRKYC

Compound O=[N+]([O-])c1ccc(-c2ccc(S(=O)(=O)NCCN3CCCC3)cc2)cc1 has an inhibition [1] of 12.2% and an inhibition [2] of 17.4%.

Compound CCn1ccnc1CNC(=O)C1CCC(=O)N(Cc2ccccc2F)C1 (stereo not drawn) has an inhibition [1] of -4.87% and an inhibition [2] of -23.7%.

For CCc1ccc(CNC(=O)c2cc3c(C)nc4ccccc4c3o2)cc1, the inhibition [1] was 20.6% and the inhibition [2] was 10.3%.

CCc1ccc(-c2nc(CS(=O)CC(=O)NCc3ccccc3)c(C)o2)cc1 (stereo not drawn) was tested, and the inhibition [1] was -8.7% and the inhibition [2] was 51.9% (active).

For COc1cc(C)c(Br)cc1S(=O)(=O)NCc1cccs1, the inhibition [1] was -10.6% and the inhibition [2] was -12.6%.

For O=C(NC1CCCC1)C(c1ccccc1)n1c(CSCCOc2ccccc2)nc2ccccc21 (stereo not drawn), the inhibition [1] was 47.1% (active) and the inhibition [2] was 80.3% (active).

With CC(=O)O[C@@H]1C[C@H]2C(C)(C)C(=O)C=C[C@]2(C)[C@H]2CC[C@@]3(C)[C@H](c4ccoc4)OC(=O)[C@H]4O[C@]43[C@@]21C the inhibition [1] was 35.9% (active) and the inhibition [2] was 27%.

In the case of COc1ccc(OC)c(S(=O)(=O)Nc2ccc3c(c2)OCCO3)c1, the inhibition [1] is reported as -22.5% and the inhibition [2] is reported as 21.2%.

Work on COc1ccc(/C=C2/SC(=S)N(CCCC(=O)N3CCN(C)CC3)C2=O)cc1 yielded an inhibition [1] of 8.95% and an inhibition [2] of 2.01%.

For CC(C)=CCC[C@@]1(C(=O)O)[C@H]2CC=C(CO)[C@@H]1CC/C(C)=C/CC/C(C)=C/C2, the inhibition [1] was 14.6% and the inhibition [2] was 17.2%.

CC(=O)c1cc2c(cc1NC(=O)c1ccc(-n3nc(C)cc3C)cc1)OCO2 was tested, and the inhibition [1] was -6.86% and the inhibition [2] was -7.82%.

COc1ccc(C(=O)Nc2nc3ccccc3[nH]2)cc1 showed an inhibition [1] of -57.5% and an inhibition [2] of 13.5%.

With COc1ccc(OC)c(CC(=O)Nc2ccc3c(c2)c(=O)n(C)n3Cc2cccc(C(F)(F)F)c2)c1 the inhibition [1] was -5.16% and the inhibition [2] was -6.44%.

In the case of O=C(CCl)Nc1ccc(-c2ccccc2)cc1, the inhibition [1] is reported as 32.4% and the inhibition [2] is reported as 65.6% (active).

CN(C)c1ccc(NC(=S)c2ccccn2)cc1 was tested, and the inhibition [1] was 1.77% and the inhibition [2] was 59.6% (active).

Work on CCOC(=O)N1C(=O)[C@@](c2ccc(Cl)cc2)(C(C)C)N1C(=O)OCC yielded an inhibition [1] of -14% and an inhibition [2] of 16.6%.

O=C(Nc1ccncc1)c1c(Cl)cccc1Cl gave an inhibition [1] of -4.71% and an inhibition [2] of 12.5%.

In the case of Cc1ccc(C(=O)NC(=S)Nc2ccc(-c3cc4ccccc4oc3=O)cc2)c(C)c1, the inhibition [1] is reported as -3.58% and the inhibition [2] is reported as 19.5%.

Cc1ccc(/C=C2/SC(=S)N(CCCC(=O)Nc3cc([N+](=O)[O-])ccc3O)C2=O)cc1 was tested, and the inhibition [1] was 27.4% and the inhibition [2] was 49.7% (active).

Work on Cc1ccc(C2CC(c3cccs3)=NN2C(=O)CSC2=NCCS2)cc1 (stereo not drawn) yielded an inhibition [1] of 17.9% and an inhibition [2] of 16.1%.

Work on Cc1c(CCC(=O)O)c(=O)oc2cc(OCc3ccccc3Br)ccc12 yielded an inhibition [1] of 19.4% and an inhibition [2] of 20.1%.

In the case of Cc1nc2cc(-c3ccccc3)nn2c(C)c1CCC(=O)N1CCN(c2ccccc2)CC1, the inhibition [1] is reported as 3.67% and the inhibition [2] is reported as 52.6% (active).

For CCc1ccc(/C=C2\SC(=S)N(CCCC(=O)NC3=NCCS3)C2=O)cc1, the inhibition [1] was 41.6% (active) and the inhibition [2] was 90.5% (active).

Cc1ccc(N(C)C(=O)c2cc(S(=O)(=O)N3CCCCC3)c[nH]2)cc1 was tested, and the inhibition [1] was 1.11% and the inhibition [2] was 15.4%.

For CCN1CCN(C(c2ccc(C(F)(F)F)cc2)c2ccc3cccnc3c2O)CC1 (stereo not drawn), the inhibition [1] was -15.7% and the inhibition [2] was 13.2%.

Compound Cc1ccc(NS(=O)(=O)c2cccc(C(=O)NCCCN3CCCC3=O)c2)cc1 has an inhibition [1] of -1.94% and an inhibition [2] of 0.08%.

For O=C(CN1C(=O)NC2(CCCCC2)C1=O)Oc1ccc2c(C(F)(F)F)cc(=O)oc2c1, the inhibition [1] was -11.6% and the inhibition [2] was -1.74%.

CC(=O)NN1C(=O)/C(=C\c2ccc(Br)o2)SC1=S was tested, and the inhibition [1] was 14.8% and the inhibition [2] was 19.2%.

Compound COc1cccc(-c2nc(-c3ccccn3)no2)c1 has an inhibition [1] of -20.4% and an inhibition [2] of 24.9%.

Work on C=C1C(=O)[C@]23C[C@H]1CCC2[C@]1(C)CCC[C@@](C)(C(=O)O)C1C[C@@H]3O (stereo partly drawn) yielded an inhibition [1] of 4.96% and an inhibition [2] of 6.02%.

N#CCCN(C(=O)COC(=O)C1CCN(S(=O)(=O)c2ccccc2C(F)(F)F)CC1)c1ccccc1 showed an inhibition [1] of 0.12% and an inhibition [2] of 11.1%.

Cc1cccc(C)c1NC(=O)CN1CCN(C/C=C/c2ccccc2)CC1 showed an inhibition [1] of -15.1% and an inhibition [2] of -3.36%.

Compound CC(C)(C)NC(=O)COC(=O)c1snc(C(=O)NC2CCCCC2)c1N has an inhibition [1] of -7.99% and an inhibition [2] of 8.82%.

Work on Cc1ccc(C)c(N2CCN(C(=O)c3ccc4c(c3)c(C)c(C)n4C)CC2)c1 yielded an inhibition [1] of -28.6% and an inhibition [2] of 3.19%.

COc1ccc(S(=O)(=O)N2c3ccc(F)cc3CCC2C)cc1 (stereo not drawn) showed an inhibition [1] of -6.76% and an inhibition [2] of 1.23%.

Cc1nc2cc(-c3ccccc3)sc2c(=O)n1N was tested, and the inhibition [1] was 22.3% and the inhibition [2] was 45%.

In the case of Cn1c(=O)c2[nH]c(CCCc3ccc([N+](=O)[O-])cc3)nc2n(C)c1=O, the inhibition [1] is reported as -19.8% and the inhibition [2] is reported as 5.32%.

CCOC(=O)C1=CCN(S(=O)(=O)c2cccc(Cl)c2)C1c1ccc(Cl)c(Cl)c1 (stereo not drawn) was tested, and the inhibition [1] was -7.88% and the inhibition [2] was 7.77%.

For N/C(=N\OC(=O)c1ccc2ccccc2c1)c1ccccn1, the inhibition [1] was -38.3% and the inhibition [2] was -34.3%.

CCN(CC)S(=O)(=O)c1ccc(C)c(NC(=S)NC2CCCCC2)c1 showed an inhibition [1] of 8.38% and an inhibition [2] of -9.1%.

CCC(C)C(NC(=O)OCc1ccccc1)C(=O)OCN1C(=O)c2ccccc2C1=O (stereo not drawn) was tested, and the inhibition [1] was -13.9% and the inhibition [2] was -8.71%.

For NCCCCCc1nnc(SCc2ccccc2Cl)o1, the inhibition [1] was 48.5% (active) and the inhibition [2] was 53.5% (active).

For CCOc1ccc(-n2cc(C(=O)NCc3ccco3)c3cc(OC)c(OC)cc3c2=O)cc1, the inhibition [1] was 2.87% and the inhibition [2] was -7.4%.

For C[C@H]1CCC[C@@H](O)CC(=O)c2c(O)cc(O)cc2CC(=O)O1, the inhibition [1] was 24% and the inhibition [2] was 32.3%.

Cc1ccc(Nc2nc(N)nc(CN3CCN(Cc4ccc5c(c4)OCO5)CC3)n2)cc1 gave an inhibition [1] of -10.2% and an inhibition [2] of -18.2%.

With CC(C)C[C@H]1CN(CCCC[C@H]2CNC(=O)C(=O)N2CCc2ccccc2)C(=O)C(=O)N1CCC1CCCCC1 the inhibition [1] was 10.7% and the inhibition [2] was -17.3%.

In the case of Cc1nnc(NC(=O)c2nc(S(=O)(=O)Cc3ccccc3C)ncc2Cl)s1, the inhibition [1] is reported as 42% (active) and the inhibition [2] is reported as 49.7% (active).

CCN(CC)C(=O)C1CCCN(c2ncnc3c2cnn3-c2cccc(C)c2)C1 (stereo not drawn) gave an inhibition [1] of -13.2% and an inhibition [2] of 30.7%.

For O=C(O)CCSc1nnc(-c2ccc3c(c2)OCO3)o1, the inhibition [1] was 45.9% (active) and the inhibition [2] was 60.7% (active).

COCCN(C(=O)Cc1ccc(S(=O)(=O)N2CCOCC2)s1)c1c(N)n(CC(C)C)c(=O)[nH]c1=O showed an inhibition [1] of 1.4% and an inhibition [2] of -13.1%.

COc1cc(OC)c(C(=O)C=Cc2ccc(OC)c(OC)c2)c(OC)c1 was tested, and the inhibition [1] was -5.35% and the inhibition [2] was 6.31%.

Work on CCOc1ccc(CN(C)C(=O)CCl)cc1 yielded an inhibition [1] of 30.9% and an inhibition [2] of 35.6%.

CCC(C)c1ccc(C(C)NC(=S)NC2CCCCC2)cc1 (stereo not drawn) showed an inhibition [1] of -0.76% and an inhibition [2] of 22.8%.

O=C(CSc1nc(N2CCOCC2)nc(N2CCOCC2)n1)Nc1ccccc1F gave an inhibition [1] of 1.31% and an inhibition [2] of 14.8%.
